IP6K1 inh – Primary qHTS assay for small molecule inhibitors of Inositol hexaphosphate kinase 1 (IP6K1) | 140,000 compounds, 0.81% hits | activity change, % (series mostly up to about 58 µM) | AID 1645851, 2021 | IP6K1 kinase, ADP-Glo luminescence, 2 h; stronger effect = lower value; in the data active = activity change below about -25%
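ADP-Glo luminescence measures ADP made by human IP6K1 during a 2 h RT reaction with ATP/IP6 (mix at 1.3 mM/130 uM); top library doses 57.5 and 19.1 uM final.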
KDM5B inhibitor – Primary screen for KDM5B Histone Demethylases FDH-coupled qHTS. AID 1347165, 2019. KDM5B demethylase, FDH-coupled NADH fluorescence (FDH is formaldehyde dehydrogenase). Potency, µM (top dose mostly 57.7 µM), hits mostly inhibitors. 220,000 compounds, 2.6% hits; active = well fitted inhibition curve with a large enough effect; inconclusive = small, poorly fitted or top-dose-only effect; inactive = no such curve, though single readings can be large or run the other way; note: nearly all actives have a fitted effect of over 70% in size
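Measured: NADH fluorescence change, 30 min, RT. System: KDM5BΔAP 200 nM final, H3K4me3 peptide, α-KG, Fe(II), ascorbate, NAD⁺ plus FDH, pH 7.5 HEPES. Compounds: titrated, 10 min pre-incubation with enzyme.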
Numbers stand for hits. Compounds with a hit are over-represented: about 2.8% of the library has one in this group of screens.

`COc1ccc(OC)c(NC(=O)Cn2c(-c3ccc(Cl)cc3)nc(C)c(CCO)c2=O)c1` gave IP6K1 inh inactive and KDM5B inhibitor 25µM.
`Cc1ccc(-c2cc3c(=O)n(CCNC(=O)c4cccc(N(C)C)c4)ccn3n2)cc1C` gave IP6K1 inh inactive and KDM5B inhibitor 18µM.
NC(=O)c1ccc(NC(=O)c2cc3n(n2)CC(c2ccc(Br)cc2)OC3)cc1 (stereo unspecified) was read as IP6K1 inh inactive and KDM5B inhibitor 25µM.
`CCN(CC)CCn1c(-c2ccccc2)csc1=Nc1ccccc1` gave IP6K1 inh inactive and KDM5B inhibitor inconclusive.
O=C(c1nnc(COc2cc(F)cc(F)c2)n1-c1ccccc1)N1CCC[C@@H]1c1cccc(F)c1 was read as IP6K1 inh inactive and KDM5B inhibitor inactive.
CC(C)NC(=O)N[C@H]1CCN2C(=O)c3cc(-c4cccc(C(F)(F)F)c4)ccc3NC(=O)[C@H]12 was read as IP6K1 inh inactive and KDM5B inhibitor inconclusive.
`COc1ccccc1-c1ccc(CN2CCCCC2C(=O)NCC2CC2)cc1` (stereo unspecified) gave IP6K1 inh inactive.
Screening O=C(NCc1c[nH]c2ncccc12)c1ccc2ccccc2n1 returned IP6K1 inh inactive and KDM5B inhibitor inactive.
c1ccc(CN2Cc3[nH]cnc3C[C@H]2c2nc(-c3ccccn3)no2)cc1 was read as IP6K1 inh inactive and KDM5B inhibitor inconclusive.
`CNC(=O)c1cc(C2CC2)nc2c1c(C1CCCN(C(=O)c3ccccc3)C1)nn2C` (stereo unspecified) gave IP6K1 inh inactive.
`Cc1ccc(NC(=O)C2CC(=O)N(c3n[nH]c4cccc(F)c34)C2)c(C)c1` (stereo unspecified) gave IP6K1 inh inactive and KDM5B inhibitor 22µM.
Screening COc1ccc(OC2CCN(C(=O)C3CC3)CC2)c(C(=O)NCCCN2CCOCC2)c1 returned IP6K1 inh inactive and KDM5B inhibitor inconclusive.
`CCOC(=O)NC(CNC(=O)c1cccc(C)c1C)CC(C)C` (stereo unspecified) gave KDM5B inhibitor inactive.
Screening CC(C)NC(=O)c1ccc(NC(=O)C(F)(F)C2(F)OC(F)(F)C(F)(F)C2(F)F)cc1 (stereo unspecified) returned KDM5B inhibitor inactive.
`COc1ccccc1NC(=O)N1CC[C@@H](CC(=O)O)[C@@H](CC2=NCCc3cc(F)ccc32)C1` gave IP6K1 inh inactive and KDM5B inhibitor inconclusive.
For CC1(CCCCc2ccccc2)COc2ccc(C(=O)NCCc3cnc[nH]3)cc2N1 (stereo unspecified) the results were IP6K1 inh inactive and KDM5B inhibitor 31.6µM.
Screening COc1ccc(OC)c(CN2CCNc3cnc(Nc4ccccc4)cc3C2)c1 returned IP6K1 inh inactive and KDM5B inhibitor 35µM.
Screening CC(C)[C@@H]1C[C@@H]2C[C@@H](NCc3ccccc3)C[C@]2(c2ccccc2)CO1 returned IP6K1 inh inactive.
For COCCNC(=O)C1(C)CN(Cc2ccccc2)Cc2ccc(N3CCOCC3)nc21 (stereo unspecified) the results were IP6K1 inh inactive and KDM5B inhibitor 32µM.
c1ccc2c(SCc3cn4ccccc4n3)ncnc2c1 was read as KDM5B inhibitor inactive.
For Cn1c(SCC(=O)NC2CCCCC2)nnc1-c1cccnc1 the results were KDM5B inhibitor inactive.
For Cn1ncc2c(C(=O)NCC3CC3)cc(C(C)(C)C)nc21 the results were IP6K1 inh inactive.
COc1ncccc1-c1cc2c(nc1-c1ccccc1)nc(C(=O)NCCN(C)C)n2C was read as IP6K1 inh inactive and KDM5B inhibitor 16µM.
COc1ccc(NS(=O)(=O)c2cc(C(=O)N3CCCC3)cs2)cc1 was read as KDM5B inhibitor inactive.
CC(C)c1noc([C@@H]2C[C@@H](O)CN2Cc2cc3ccccc3o2)n1 was read as IP6K1 inh inactive and KDM5B inhibitor 39.8µM.
N#Cc1ccc2nc([C@H]3CCN(Cc4ccccn4)C3)[nH]c2c1 was read as IP6K1 inh inactive and KDM5B inhibitor 35.5µM.
Cc1cc(C(=O)NCCc2ccccn2)c(C)s1 was read as KDM5B inhibitor inactive.
For COc1ccc(CN2CCNc3cc(-c4ccccc4)ncc3C2)cn1 the results were IP6K1 inh inactive and KDM5B inhibitor inconclusive.
`CC1=C[C@@H](CN(C)Cc2cccnc2)[C@H](C(C)C)C[C@H]1Cc1nnc(-c2ccc([N+](=O)[O-])cc2)o1` gave IP6K1 inh inactive and KDM5B inhibitor 13µM.
Cc1ccc(NC(=O)c2cc3n(n2)CC(c2ccc4c(c2)OCO4)OC3)cc1 (stereo unspecified) was read as IP6K1 inh inactive and KDM5B inhibitor 32µM.
For Cn1cc(CSc2nnc(COc3ccccc3Cl)n2C)cn1 the results were KDM5B inhibitor inactive.
Screening Cc1ccc(C(=O)NCc2nnc3cc(-c4nc(C(C)C)no4)ccn23)cc1F returned IP6K1 inh inactive and KDM5B inhibitor 7.1µM.
`CNC(=O)c1cc(C2CC2)nc2c1c(C1CCCN(C(=O)Cc3cccc(Cl)c3)C1)nn2C` (stereo unspecified) gave IP6K1 inh inactive.
Screening O=C(CSc1ncnc2nc[nH]c12)NCCc1ccc(Cl)cc1 returned KDM5B inhibitor inactive.
Screening O=C(NCC1CCN(c2cc(-c3ccccc3)[nH]n2)CC1)c1ccc[nH]c1=O returned IP6K1 inh inactive and KDM5B inhibitor 32µM.
`Cn1cnc2c1c(=O)n(CC(=O)NCc1ccccc1OC(F)F)c(=O)n2C` gave KDM5B inhibitor inactive.
For CN(C)CCNC(=O)C1(C)CN(Cc2ccccc2)Cc2ccc(Nc3ccccc3)nc21 (stereo unspecified) the results were IP6K1 inh inactive and KDM5B inhibitor inactive.
For O=C(c1ccc(OCc2cscn2)cc1)N1CCN(C2CCS(=O)(=O)C2)CC1 (stereo unspecified) the results were KDM5B inhibitor inactive.
Screening O=C(O)Cn1ccc2cc(OCC3CCN(C(=O)OC4CCCC4)CC3)cnc21 returned IP6K1 inh inactive and KDM5B inhibitor 35.5µM.
Cc1ccc(OCC(=O)NCC2Cn3cccc3C(=O)N2C)cc1 (stereo unspecified) was read as IP6K1 inh inactive and KDM5B inhibitor inactive.
For CCc1nnsc1C(=O)N(C)CCOc1ccccc1C the results were KDM5B inhibitor inactive.
`Cc1ncc(CO)c(CN2CCCC23Cc2ccccc2CNC3=O)c1O` (stereo unspecified) gave IP6K1 inh inactive and KDM5B inhibitor 79µM.
For Cc1ccc(-c2cc3c(=O)n(CCNC(=O)c4nn(C)c5ccccc45)ccn3n2)cc1C the results were IP6K1 inh inactive and KDM5B inhibitor 22µM.
Screening CCOC(=O)CCCN1CCC(CO)CC1 returned KDM5B inhibitor inactive.
`Cc1cc(C(=O)Nc2ccccc2Cc2ccccc2)cs1` gave KDM5B inhibitor inactive.
Screening COc1nc2ccccc2nc1N1CCC(C(=O)Nc2cc(C)cc(C)c2)CC1 returned KDM5B inhibitor inactive.
`CC(C)(C)C(=O)/C=c1/[nH]c(=O)/c(=C/c2ccc(F)c(F)c2)s1` gave KDM5B inhibitor inactive.
O=C(CSc1ncnc2ccccc12)Nc1cccc2ccccc12 was read as KDM5B inhibitor inactive.
Cc1ccc(NC(=O)CSc2nc3ccc(Br)cc3[nH]2)c(C)c1 was read as IP6K1 inh inactive and KDM5B inhibitor inactive.

Bioassay records: PubChem BioAssay, National Center for Advancing Translational Sciences (NCATS)
